Measurements from paper PMC7862700, “An all-to-all approach to the identification of sequence-specific readers for epigenetic DNA modifications on cytosine”.

What was measured:
Test in all cases: DAPPL (digital affinity profiling via proximity ligation, sequencing); 10 mM Tris-HCl pH 7.5, 50 mM NaCl, 1 mM DTT, 4% glycerol, room temperature, 30 min; GST-TFs on glutathione beads, 16-mer random dsDNA library, 0.1% formaldehyde crosslink after washing; high values mean tight binding
[1] = target: T1, FLI1 (Homo sapiens, UniProt Q01543 1-452); conditions: protein: recombinant; tags: N-terminal GST; dsDNA, one strand shown
T1 sequence: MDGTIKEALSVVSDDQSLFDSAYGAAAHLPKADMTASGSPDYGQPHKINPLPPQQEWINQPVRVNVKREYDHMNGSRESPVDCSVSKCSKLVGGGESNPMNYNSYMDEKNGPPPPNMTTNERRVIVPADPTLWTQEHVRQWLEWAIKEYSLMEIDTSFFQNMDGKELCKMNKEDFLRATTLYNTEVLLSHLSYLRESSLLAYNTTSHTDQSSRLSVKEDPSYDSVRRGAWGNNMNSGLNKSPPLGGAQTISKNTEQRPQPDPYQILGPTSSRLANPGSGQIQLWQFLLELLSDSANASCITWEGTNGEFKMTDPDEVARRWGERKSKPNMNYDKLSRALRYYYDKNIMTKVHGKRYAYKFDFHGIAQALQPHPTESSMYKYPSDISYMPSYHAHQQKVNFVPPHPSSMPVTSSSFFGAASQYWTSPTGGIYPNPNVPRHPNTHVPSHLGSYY
Summary of the method: (§1)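 GST fusions of human transcription factors were expressed in yeast and captured with glutathione beads. Once given DNA barcodes and pooled alongside a tag-only sample, they were incubated for 30 min at room temperature with 200 nmole of a random double-stranded 16-mer DNA library in Tris/NaCl/DTT/glycerol buffer, then washed, crosslinked (0.1% formaldehyde), proximity-ligated, PCR-amplified and sequenced on an Illumina NextSeq500. The binding signal of each hexamer is its read frequency for a factor divided by its frequency for the tag-only sample.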

[2] = target: T2, ELK1 (Homo sapiens, UniProt P19419 1-428); conditions: protein: recombinant; tags: N-terminal GST; dsDNA, one strand shown
T2 sequence: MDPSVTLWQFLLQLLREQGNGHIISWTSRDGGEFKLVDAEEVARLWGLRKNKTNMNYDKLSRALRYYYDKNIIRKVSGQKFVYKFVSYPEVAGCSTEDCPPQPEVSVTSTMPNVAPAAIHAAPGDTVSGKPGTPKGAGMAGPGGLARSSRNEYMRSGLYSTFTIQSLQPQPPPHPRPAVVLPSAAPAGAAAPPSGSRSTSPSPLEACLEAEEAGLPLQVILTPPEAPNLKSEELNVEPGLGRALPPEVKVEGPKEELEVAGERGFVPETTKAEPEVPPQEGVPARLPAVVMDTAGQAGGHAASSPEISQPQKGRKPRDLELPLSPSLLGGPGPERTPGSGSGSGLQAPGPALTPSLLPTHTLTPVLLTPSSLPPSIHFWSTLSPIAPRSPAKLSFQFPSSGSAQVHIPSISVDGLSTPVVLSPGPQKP
Summary of the method: as §1

[3] = target: T3, GABPA (Homo sapiens, UniProt Q06546 1-454); conditions: protein: recombinant; tags: N-terminal GST; dsDNA, one strand shown
T3 sequence: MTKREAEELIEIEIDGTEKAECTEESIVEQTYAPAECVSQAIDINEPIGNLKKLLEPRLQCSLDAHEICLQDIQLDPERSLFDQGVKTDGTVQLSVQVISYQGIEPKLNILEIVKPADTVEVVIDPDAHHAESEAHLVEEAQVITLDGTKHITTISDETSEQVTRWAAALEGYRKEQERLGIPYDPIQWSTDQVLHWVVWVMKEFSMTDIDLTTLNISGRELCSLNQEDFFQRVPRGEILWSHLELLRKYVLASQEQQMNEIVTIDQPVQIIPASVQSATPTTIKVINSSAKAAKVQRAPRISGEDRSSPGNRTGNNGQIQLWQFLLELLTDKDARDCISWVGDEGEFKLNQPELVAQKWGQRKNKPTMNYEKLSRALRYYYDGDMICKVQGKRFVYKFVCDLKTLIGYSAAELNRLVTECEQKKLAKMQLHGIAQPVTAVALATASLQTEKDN
Summary of the method: as §1

[4] = target: T4, ERG (Homo sapiens, UniProt P11308 1-479); conditions: protein: recombinant; tags: N-terminal GST; dsDNA, one strand shown
T4 sequence: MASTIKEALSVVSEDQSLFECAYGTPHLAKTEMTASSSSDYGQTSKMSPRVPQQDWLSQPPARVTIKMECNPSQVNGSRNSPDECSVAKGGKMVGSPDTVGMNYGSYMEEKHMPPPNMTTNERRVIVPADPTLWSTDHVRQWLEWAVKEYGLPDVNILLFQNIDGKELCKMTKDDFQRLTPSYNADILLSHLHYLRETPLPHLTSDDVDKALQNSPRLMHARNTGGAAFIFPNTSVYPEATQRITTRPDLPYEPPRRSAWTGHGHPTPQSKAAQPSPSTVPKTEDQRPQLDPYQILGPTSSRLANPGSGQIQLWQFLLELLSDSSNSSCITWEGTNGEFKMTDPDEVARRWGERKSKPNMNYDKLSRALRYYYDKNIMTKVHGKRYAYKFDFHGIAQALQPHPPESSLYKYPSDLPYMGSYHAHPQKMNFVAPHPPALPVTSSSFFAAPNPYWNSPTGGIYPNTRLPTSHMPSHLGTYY
Summary of the method: as §1

[5] = target: ELF1 (Homo sapiens, UniProt P32519 1-619); conditions: protein: recombinant; tags: N-terminal GST; dsDNA, one strand shown
Sequence of ELF1 (P32519 whole entry): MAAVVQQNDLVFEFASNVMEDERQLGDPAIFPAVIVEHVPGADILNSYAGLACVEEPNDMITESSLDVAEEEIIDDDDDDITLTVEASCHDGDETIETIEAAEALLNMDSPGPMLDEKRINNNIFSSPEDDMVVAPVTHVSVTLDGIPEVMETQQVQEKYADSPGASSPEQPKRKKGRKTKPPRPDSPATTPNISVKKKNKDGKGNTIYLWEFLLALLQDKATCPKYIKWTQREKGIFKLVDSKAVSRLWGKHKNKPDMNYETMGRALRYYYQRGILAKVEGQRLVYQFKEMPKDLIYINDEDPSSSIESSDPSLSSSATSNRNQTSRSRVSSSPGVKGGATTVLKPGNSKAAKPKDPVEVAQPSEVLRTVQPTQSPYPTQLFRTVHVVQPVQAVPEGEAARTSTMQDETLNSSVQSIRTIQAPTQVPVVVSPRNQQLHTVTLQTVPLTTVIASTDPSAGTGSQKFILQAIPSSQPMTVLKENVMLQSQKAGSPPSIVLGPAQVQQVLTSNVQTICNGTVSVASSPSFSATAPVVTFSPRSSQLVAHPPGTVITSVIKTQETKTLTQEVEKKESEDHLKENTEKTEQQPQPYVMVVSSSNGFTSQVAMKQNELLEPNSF
Summary of the method: as §1

[6] = target: T5, EHF (Homo sapiens, UniProt Q9NZC4 1-300); conditions: protein: recombinant; tags: N-terminal GST; dsDNA, one strand shown
T5 sequence: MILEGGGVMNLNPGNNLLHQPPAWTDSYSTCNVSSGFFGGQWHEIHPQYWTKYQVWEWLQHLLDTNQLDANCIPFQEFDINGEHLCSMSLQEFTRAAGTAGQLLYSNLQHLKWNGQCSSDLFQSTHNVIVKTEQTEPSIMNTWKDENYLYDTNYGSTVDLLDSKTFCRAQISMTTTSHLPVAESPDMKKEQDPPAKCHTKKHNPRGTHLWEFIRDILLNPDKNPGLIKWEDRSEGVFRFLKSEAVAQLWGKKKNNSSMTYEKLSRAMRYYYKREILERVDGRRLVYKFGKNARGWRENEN
Summary of the method: as §1

[7] = target: SPI1 (Homo sapiens, UniProt P17947 1-270); conditions: protein: recombinant; tags: N-terminal GST; dsDNA, one strand shown
Summary of the method: as §1

[8] = target: SPIB (Homo sapiens, UniProt Q01892 1-262); conditions: protein: recombinant; tags: N-terminal GST; dsDNA, one strand shown
Sequence of SPIB (Q01892 whole entry): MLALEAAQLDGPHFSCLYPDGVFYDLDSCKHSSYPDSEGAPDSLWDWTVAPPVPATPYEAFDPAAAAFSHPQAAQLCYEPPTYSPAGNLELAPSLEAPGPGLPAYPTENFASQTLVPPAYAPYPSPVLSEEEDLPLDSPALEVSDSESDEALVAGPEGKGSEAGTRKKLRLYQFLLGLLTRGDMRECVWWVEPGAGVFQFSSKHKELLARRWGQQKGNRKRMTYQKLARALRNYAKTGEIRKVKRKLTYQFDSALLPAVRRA
Summary of the method: as §1

[9] = target: T6, ELK3 (Homo sapiens, UniProt P41970 1-407); conditions: protein: recombinant; tags: N-terminal GST; dsDNA, one strand shown
T6 sequence: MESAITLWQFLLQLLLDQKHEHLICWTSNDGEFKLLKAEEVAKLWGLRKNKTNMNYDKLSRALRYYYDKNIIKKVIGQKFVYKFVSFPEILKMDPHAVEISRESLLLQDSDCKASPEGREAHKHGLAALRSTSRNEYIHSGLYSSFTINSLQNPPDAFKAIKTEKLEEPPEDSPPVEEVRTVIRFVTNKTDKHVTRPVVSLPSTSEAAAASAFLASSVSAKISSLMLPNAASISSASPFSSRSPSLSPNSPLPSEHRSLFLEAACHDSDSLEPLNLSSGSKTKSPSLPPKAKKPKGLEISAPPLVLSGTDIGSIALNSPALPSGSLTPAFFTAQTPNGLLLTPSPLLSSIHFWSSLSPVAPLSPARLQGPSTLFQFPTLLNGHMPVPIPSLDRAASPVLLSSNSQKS
Summary of the method: as §1

[10] = target: T7, FEV (Homo sapiens, UniProt Q99581 1-238); conditions: protein: recombinant; tags: N-terminal GST; dsDNA, one strand shown
T7 sequence: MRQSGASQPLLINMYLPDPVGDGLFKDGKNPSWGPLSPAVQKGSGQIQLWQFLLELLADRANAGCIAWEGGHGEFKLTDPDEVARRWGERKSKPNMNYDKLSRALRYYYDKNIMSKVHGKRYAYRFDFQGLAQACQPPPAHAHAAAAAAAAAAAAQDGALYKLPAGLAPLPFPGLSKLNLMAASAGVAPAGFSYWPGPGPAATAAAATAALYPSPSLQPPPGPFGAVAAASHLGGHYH
Summary of the method: as §1

[11] = target: ETV5 (Homo sapiens, UniProt P41161 1-510); conditions: protein: recombinant; tags: N-terminal GST; dsDNA, one strand shown
Sequence of ETV5 (P41161 whole entry): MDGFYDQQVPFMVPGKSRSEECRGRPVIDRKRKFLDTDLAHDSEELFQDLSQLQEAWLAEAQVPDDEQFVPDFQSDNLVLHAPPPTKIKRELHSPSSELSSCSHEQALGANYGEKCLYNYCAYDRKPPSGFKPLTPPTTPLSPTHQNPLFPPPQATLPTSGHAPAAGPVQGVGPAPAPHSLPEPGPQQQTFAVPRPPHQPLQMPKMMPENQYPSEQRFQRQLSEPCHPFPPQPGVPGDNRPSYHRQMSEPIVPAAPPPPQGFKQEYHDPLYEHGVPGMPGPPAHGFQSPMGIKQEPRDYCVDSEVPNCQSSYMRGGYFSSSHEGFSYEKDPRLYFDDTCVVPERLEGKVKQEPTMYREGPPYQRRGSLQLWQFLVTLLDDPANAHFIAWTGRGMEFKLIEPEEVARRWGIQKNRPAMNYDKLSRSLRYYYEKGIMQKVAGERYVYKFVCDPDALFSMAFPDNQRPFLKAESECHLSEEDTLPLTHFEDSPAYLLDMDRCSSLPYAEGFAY
Summary of the method: as §1

[12] = target: HSF1 (Homo sapiens, UniProt Q00613 1-529); conditions: protein: recombinant; tags: N-terminal GST; chain copies: 3; dsDNA, one strand shown
Sequence of HSF1 (Q00613 whole entry): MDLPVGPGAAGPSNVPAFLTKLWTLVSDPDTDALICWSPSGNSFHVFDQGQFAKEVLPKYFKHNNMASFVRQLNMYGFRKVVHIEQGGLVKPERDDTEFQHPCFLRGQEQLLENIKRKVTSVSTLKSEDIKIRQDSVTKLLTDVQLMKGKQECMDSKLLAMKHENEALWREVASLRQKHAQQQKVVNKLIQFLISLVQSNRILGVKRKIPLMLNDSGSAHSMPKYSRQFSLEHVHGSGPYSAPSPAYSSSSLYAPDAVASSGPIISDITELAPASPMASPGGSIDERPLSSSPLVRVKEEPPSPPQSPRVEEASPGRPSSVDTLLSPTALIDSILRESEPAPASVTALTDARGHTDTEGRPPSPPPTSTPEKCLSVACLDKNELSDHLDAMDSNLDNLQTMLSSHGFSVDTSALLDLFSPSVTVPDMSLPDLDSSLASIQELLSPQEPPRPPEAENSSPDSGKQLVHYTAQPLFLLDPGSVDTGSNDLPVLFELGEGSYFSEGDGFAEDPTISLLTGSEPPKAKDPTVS
Summary of the method: as §1

[13] = target: T8, SPIC (Homo sapiens, UniProt Q8N5J4 1-248); conditions: protein: recombinant; tags: N-terminal GST; dsDNA, one strand shown
T8 sequence: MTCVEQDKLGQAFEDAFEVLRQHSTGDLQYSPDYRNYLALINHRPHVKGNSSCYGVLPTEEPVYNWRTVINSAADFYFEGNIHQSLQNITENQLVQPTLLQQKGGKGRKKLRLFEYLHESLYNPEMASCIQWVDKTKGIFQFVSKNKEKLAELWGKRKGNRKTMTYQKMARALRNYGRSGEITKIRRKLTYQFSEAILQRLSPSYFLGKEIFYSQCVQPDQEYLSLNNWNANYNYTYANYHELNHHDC
Summary of the method: as §1

[14] = target: ELF4 (Homo sapiens, UniProt Q99607 1-663); conditions: protein: recombinant; tags: N-terminal GST; dsDNA, one strand shown
Sequence of ELF4 (Q99607 whole entry): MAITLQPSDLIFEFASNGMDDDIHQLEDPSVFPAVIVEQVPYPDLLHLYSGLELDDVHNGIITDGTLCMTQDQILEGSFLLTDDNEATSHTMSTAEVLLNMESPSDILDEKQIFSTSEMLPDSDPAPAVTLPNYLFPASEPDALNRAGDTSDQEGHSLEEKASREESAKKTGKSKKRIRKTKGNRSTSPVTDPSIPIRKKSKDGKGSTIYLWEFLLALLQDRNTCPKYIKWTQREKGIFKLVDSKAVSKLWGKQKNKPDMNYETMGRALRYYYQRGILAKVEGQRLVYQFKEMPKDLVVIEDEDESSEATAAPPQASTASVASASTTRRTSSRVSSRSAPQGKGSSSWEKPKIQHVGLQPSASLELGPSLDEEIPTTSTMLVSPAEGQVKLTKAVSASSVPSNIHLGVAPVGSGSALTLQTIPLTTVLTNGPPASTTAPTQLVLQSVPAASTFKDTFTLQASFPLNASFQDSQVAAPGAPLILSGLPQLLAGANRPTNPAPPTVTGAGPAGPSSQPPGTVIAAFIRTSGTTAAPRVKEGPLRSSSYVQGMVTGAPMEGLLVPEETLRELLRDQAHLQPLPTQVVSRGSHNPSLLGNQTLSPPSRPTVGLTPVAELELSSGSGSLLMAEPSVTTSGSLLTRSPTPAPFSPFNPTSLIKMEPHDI
Summary of the method: as §1

[15] = target: T9, ELK4 (Homo sapiens, UniProt P28324-2 1-405); conditions: protein: recombinant; tags: N-terminal GST; dsDNA, one strand shown
T9 sequence: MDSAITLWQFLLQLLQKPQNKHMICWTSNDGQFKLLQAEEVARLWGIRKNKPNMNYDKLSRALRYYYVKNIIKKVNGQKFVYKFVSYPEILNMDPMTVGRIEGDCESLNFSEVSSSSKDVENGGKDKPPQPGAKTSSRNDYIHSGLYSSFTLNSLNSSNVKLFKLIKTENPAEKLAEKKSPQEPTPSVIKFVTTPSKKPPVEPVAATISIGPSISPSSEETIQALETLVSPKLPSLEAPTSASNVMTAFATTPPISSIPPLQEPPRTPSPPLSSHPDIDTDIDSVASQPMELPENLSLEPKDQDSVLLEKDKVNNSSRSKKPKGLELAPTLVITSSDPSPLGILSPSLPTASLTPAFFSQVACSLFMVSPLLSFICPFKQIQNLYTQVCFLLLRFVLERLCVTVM
Summary of the method: as §1

[16] = target: T10, ETV2 (Homo sapiens, UniProt O00321 1-342); conditions: protein: recombinant; tags: N-terminal GST; dsDNA, one strand shown
T10 sequence: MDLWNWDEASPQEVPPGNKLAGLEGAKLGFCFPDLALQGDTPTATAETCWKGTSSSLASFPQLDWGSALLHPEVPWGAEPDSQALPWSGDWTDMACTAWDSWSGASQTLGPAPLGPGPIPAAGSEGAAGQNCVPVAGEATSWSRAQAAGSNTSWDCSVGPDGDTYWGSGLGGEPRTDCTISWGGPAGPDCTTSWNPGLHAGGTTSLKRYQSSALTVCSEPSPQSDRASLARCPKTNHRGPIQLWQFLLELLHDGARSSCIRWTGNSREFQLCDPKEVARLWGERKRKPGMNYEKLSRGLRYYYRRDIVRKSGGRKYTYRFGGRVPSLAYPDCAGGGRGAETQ
Summary of the method: as §1

[17] = target: T11, ELF3 (Homo sapiens, UniProt P78545 1-371); conditions: protein: recombinant; tags: N-terminal GST; dsDNA, one strand shown
T11 sequence: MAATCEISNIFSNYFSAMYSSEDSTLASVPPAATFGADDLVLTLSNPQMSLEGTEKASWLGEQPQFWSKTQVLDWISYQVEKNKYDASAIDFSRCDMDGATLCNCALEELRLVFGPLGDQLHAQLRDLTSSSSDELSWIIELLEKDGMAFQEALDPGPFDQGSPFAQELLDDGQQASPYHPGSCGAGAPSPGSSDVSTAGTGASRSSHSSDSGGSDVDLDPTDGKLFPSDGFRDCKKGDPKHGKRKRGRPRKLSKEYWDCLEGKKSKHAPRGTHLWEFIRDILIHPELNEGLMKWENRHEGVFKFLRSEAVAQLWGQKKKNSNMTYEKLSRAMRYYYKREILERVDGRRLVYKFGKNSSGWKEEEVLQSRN
Summary of the method: as §1

[18] = target: CRX (Homo sapiens, UniProt O43186 1-299); conditions: protein: recombinant; tags: N-terminal GST; dsDNA, one strand shown
Sequence of CRX (O43186 whole entry): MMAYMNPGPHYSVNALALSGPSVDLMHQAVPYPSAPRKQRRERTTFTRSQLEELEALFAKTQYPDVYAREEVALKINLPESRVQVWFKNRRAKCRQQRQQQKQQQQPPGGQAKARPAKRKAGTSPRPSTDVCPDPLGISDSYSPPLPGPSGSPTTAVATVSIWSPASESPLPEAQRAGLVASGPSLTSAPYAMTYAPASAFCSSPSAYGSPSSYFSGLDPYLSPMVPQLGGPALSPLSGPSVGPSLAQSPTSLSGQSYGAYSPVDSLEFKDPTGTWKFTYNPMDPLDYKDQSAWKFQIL
Summary of the method: as §1

[19] = target: ETV1 (Homo sapiens, UniProt P50549 1-477); conditions: protein: recombinant; tags: N-terminal GST; dsDNA, one strand shown
Sequence of ETV1 (P50549 whole entry): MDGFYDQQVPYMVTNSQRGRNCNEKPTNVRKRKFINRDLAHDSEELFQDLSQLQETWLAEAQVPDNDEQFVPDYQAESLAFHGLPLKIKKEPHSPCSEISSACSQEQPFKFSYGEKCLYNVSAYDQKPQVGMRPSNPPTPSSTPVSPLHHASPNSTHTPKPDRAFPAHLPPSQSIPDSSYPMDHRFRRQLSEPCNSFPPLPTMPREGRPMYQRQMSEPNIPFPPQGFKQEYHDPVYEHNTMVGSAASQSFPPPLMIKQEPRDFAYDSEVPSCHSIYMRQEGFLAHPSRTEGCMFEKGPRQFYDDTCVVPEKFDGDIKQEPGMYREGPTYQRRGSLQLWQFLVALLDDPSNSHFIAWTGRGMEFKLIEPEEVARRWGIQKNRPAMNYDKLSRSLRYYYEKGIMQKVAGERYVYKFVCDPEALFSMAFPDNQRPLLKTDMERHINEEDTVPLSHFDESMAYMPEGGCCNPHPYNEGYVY
Summary of the method: as §1

With TTAACA the binding signal [1] was 1.18 fold enrichment (6-mer frequency, TF over GST control), the binding signal [2] was 1.13 fold enrichment (6-mer frequency, TF over GST control) and the binding signal [3] was 1.15 fold enrichment (6-mer frequency, TF over GST control). The binding signal [4] was 1.15 fold enrichment (6-mer frequency, TF over GST control), the binding signal [5] was 1.17 fold enrichment (6-mer frequency, TF over GST control) and the binding signal [6] was 1.13 fold enrichment (6-mer frequency, TF over GST control). For the same sequence, the binding signal [7] was 1.15 fold enrichment (6-mer frequency, TF over GST control), the binding signal [8] was 1.14 fold enrichment (6-mer frequency, TF over GST control) and the binding signal [9] was 1.19 fold enrichment (6-mer frequency, TF over GST control). For the same sequence, the binding signal [10] was 1.13 fold enrichment (6-mer frequency, TF over GST control), the binding signal [11] was 1.14 fold enrichment (6-mer frequency, TF over GST control) and the binding signal [12] was 1.65 fold enrichment (6-mer frequency, TF over GST control). The binding signal [13] was 1.14 fold enrichment (6-mer frequency, TF over GST control), the binding signal [14] was 1.18 fold enrichment (6-mer frequency, TF over GST control) and the binding signal [15] was 1.28 fold enrichment (6-mer frequency, TF over GST control). The binding signal [16] was 1.23 fold enrichment (6-mer frequency, TF over GST control), the binding signal [17] was 1.22 fold enrichment (6-mer frequency, TF over GST control) and the binding signal [18] was 2.34 fold enrichment (6-mer frequency, TF over GST control). The binding signal [19] was 1.23 fold enrichment (6-mer frequency, TF over GST control).
